Results: ChEMBL document CHEMBL4513141, “CO-ADD screening of NIH (USA) - Clinical Collection” (2021)
Potency and affinity values are given separately.

Assays:
Klebsiella pneumoniae = conditions: Concentration 20 uM; ASSAY_TEST Inhibition of Bacterial Growth; detection method Absorption (OD600); MEDIA CAMHB; plate type 384well; NBS; CORNING #3640; time 18 hr
Candida albicans = conditions: 20 µM
Cryptococcus neoformans = conditions: Concentration 20 uM; ASSAY_TEST Inhibition of Fungal Growth; detection method Resazurin; Absorption (OD600-OD570); plate type 384well; NBS; CORNING #3640

Row | SMILES | Inhibition (Klebsiella pneumoniae) [%] | Inhibition (Candida albicans) [%] | Inhibition (Cryptococcus neoformans) [%]
1 | C#C[C@]1(O)CC[C@H]2[C@@H]3CCC4=CC(=O)CC[C@@H]4[C@H]3CC[C@@]21C [NORETHINDRONE] | 6.67 | 4.82 | 0.28
2 | CC(C)N(CCC(C(N)=O)(c1ccccc1)c1ccccn1)C(C)C.O=P(O)(O)O (centres undefined) [DISOPYRAMIDE PHOSPHATE] | 5.68 | 3.35 | 0.14
3 | C[N+]1(C)CCC(OC(=O)C(O)(c2ccccc2)C2CCCC2)C1.[Br-] (centres undefined) [GLYCOPYRRONIUM BROMIDE] | 13.34 | 3.65 | -2.52
4 | O=C1CN=C(c2ccccc2)c2cc([N+](=O)[O-])ccc2N1 [NITRAZEPAM] | 13.18 | 3.29 | 1.38
5 | CN(C)C(=O)C(CCN1CCC(O)(c2ccc(Cl)cc2)CC1)(c1ccccc1)c1ccccc1.Cl [LOPERAMIDE HYDROCHLORIDE] | 11.49 | 2.32 | -15.04
6 | CN(C)CCc1c[nH]c2ccc(C[C@H]3COC(=O)N3)cc12 [ZOLMITRIPTAN] | 7.51 | 2.65 | 0.25
7 | CC[N+](C)(C)c1cccc(O)c1.[Cl-] [EDROPHONIUM CHLORIDE] | 15.01 | 2.22 | -6.73
8 | Br.CN1[C@@H]2CC(OC(=O)[C@H](CO)c3ccccc3)C[C@H]1[C@@H]1O[C@@H]12.O.O.O (some centres undefined) | 13.1 | 2.39 | -4.17
9 | CN1C(=O)COc2c(C(=O)NC3CN4CCC3CC4)cc(Cl)cc21.Cl (centres undefined) | 10.75 | 2.68 | -3.23
10 | C#C[C@]1(OC(C)=O)CC[C@H]2[C@@H]3CCC4=CC(=O)CC[C@@H]4[C@H]3CC[C@@]21C [NORETHINDRONE ACETATE] | -0.71 | 6.32 | -4.57
11 | Cc1c(OCC(F)(F)F)ccnc1C[S+]([O-])c1nc2ccccc2[nH]1 (centres undefined) [LANSOPRAZOLE] | 7.47 | 9.31 | -23.82
12 | Cn1c(=O)c2nc[nH]c2n(C)c1=O.O [THEOPHYLLINE] | 1.07 | 3.65 | 7.56
13 | N=C(NCc1ccc(Cl)cc1)SCCCc1c[nH]cn1 [CLOBENPROPIT] | 6.85 | 2.99 | -0.61
14 | COC(=O)C[C@](O)(CCCC(C)(C)O)C(=O)O[C@@H]1C(OC)=C[C@]23CCCN2CCc2cc4c(cc2[C@H]13)OCO4 [OMACETAXINE MEPESUCCINATE] | 9.21 | 3.16 | 1.94
15 | Cl.O=C1CC2(CCCC2)CC(=O)N1CCCCN1CCN(c2ncccn2)CC1 [BUSPIRONE HYDROCHLORIDE] | 10.99 | 5.32 | -4.43
16 | CN1C(=O)CN=C(c2ccccc2)c2cc(Cl)ccc21 [DIAZEPAM] | 10.3 | 2.62 | -1.5
17 | CN(C)CCOc1ccc(/C(=C(/CCCl)c2ccccc2)c2ccccc2)cc1.O=C(O)CC(O)(CC(=O)O)C(=O)O [TOREMIFENE CITRATE] | 8.47 | 1.73 | -7.47

Row | SMILES | Inhibition (Klebsiella pneumoniae) [%] | Inhibition (Candida albicans) [%] | Inhibition (Cryptococcus neoformans) [%]
18 | CN1CCN(C(=O)O[C@H]2c3nccnc3C(=O)N2c2ccc(Cl)cn2)CC1 [ESZOPICLONE] | -5.59 | 0.3 | 4.31
19 | C[N+]1(C)CCN(c2ccccc2)CC1.[I-] [DIMETHYLPHENYLPIPERAZINIUM IODIDE] | 19.04 | 2.58 | -7.47
20 | CN1[C@@H](CC(=O)c2ccccc2)CCC[C@H]1C[C@H](O)c1ccccc1.Cl [LOBELINE HYDROCHLORIDE] | 19.91 | 2.98 | -5.47
21 | Cl.O[C@@H]1CCCC[C@H]1N1CCC(c2ccccc2)CC1 | 4.06 | 3.46 | -7.38
22 | CNCCC(Oc1ccc(C(F)(F)F)cc1)c1ccccc1.Cl (centres undefined) [FLUOXETINE HYDROCHLORIDE] | 3.44 | 1.79 | -8.4
23 | Nc1nc(F)nc2c1ncn2[C@@H]1O[C@H](CO)[C@@H](O)[C@@H]1O [FLUDARABINE] | 6.42 | 0.49 | -5.72
24 | CC(=O)CC(c1ccccc1)c1c([O-])c2ccccc2oc1=O.[Na+] (centres undefined) [WARFARIN SODIUM] | 4.09 | 3.09 | 0.59
25 | CCN(C(C)=O)c1cccc(-c2ccnc3c(C#N)cnn23)c1 [ZALEPLON] | 6.53 | -0.36 | -1.32
26 | NC(=O)C[S+]([O-])C(c1ccccc1)c1ccccc1 (centres undefined) [MODAFINIL] | 7.6 | 2.96 | -0.59
27 | O=C(O)CCCc1ccc(N(CCCl)CCCl)cc1 [CHLORAMBUCIL] | 9.18 | 2.65 | 0.85
28 | CC1CCC[C@H](O)CCCCCc2cc(O)cc(O)c2C(=O)O1 (some centres undefined) | 3.64 | 2.99 | -2.51
29 | COc1cc(N)c(Cl)cc1C(=O)NC1CN2CCC1CC2.Cl.O (centres undefined) [ZACOPRIDE HYDROCHLORIDE] | -4 | 5.47 | 0.38
30 | COc1cc(-c2ccc(=O)[nH]n2)ccc1OC(F)F [ZARDAVERINE] | 6.98 | 1.79 | 1.74
31 | CCOC(=O)c1cncn1[C@H](C)c1ccccc1 [ETOMIDATE] | 12.64 | 0.03 | 0.21
32 | Cl.O=C1CC[C@@]2(O)[C@H]3Cc4ccc(O)c5c4[C@@]2(CCN3CC2CC2)[C@H]1O5 [NALTREXONE HYDROCHLORIDE] | 13 | 3.06 | 0.92
33 | C[C@]12CCC(=O)C[C@@H]1CC[C@@H]1[C@@H]2CC[C@@]2(C)[C@H]1CC[C@]2(C)O [MESTANOLONE] | 3.85 | 11.7 | 4.57
